Experimental data: PubChem BioAssay AID2405 (Southern Research Specialized Biocontainment Screening …, 2010)
A number with no mark means an inactive call. No rule for the calls is given here.

Experiment: anti-RSV activity of probe candidates, cell-based (AID 2405)
Conditions: RSV cytopathic effect inhibition, HEp-2 cells, stronger effect = higher value; at 100 µM unless noted

SMILES | maximum inhibition
O=C(Nc1nc(-c2ccc(Cl)cc2)cs1)c1ccccc1F | 3.06% [at 12.5 µM]
OC1c2cc(I)ccc2N=C2CCCN21 (stereo not drawn) | 0.75% [at 50 µM]
COc1ccc(-c2csc(N(Cc3ccccc3)C(=O)c3ccccc3Cl)n2)cc1 | 10.1% [at 25 µM]
COc1ccc(-c2csc(NC(=O)c3cccc(Cl)c3)n2)cc1 | 1.49% [at 25 µM]
COc1ccc(-c2csc(N(CCCN(C)C)C(=O)c3ccccc3Cl)n2)cc1 | 0.91% [at 6.25 µM]
O=C(CSc1nc2cccc(F)c2c(=O)n1-c1ccccc1)Nc1ccc2c(c1)CCC2 | 20.4%
COc1ccc(Cn2nc(C)cc2OC(=O)c2c(F)ccc(C)c2F)cc1 | 1.16% [at 50 µM]
OC1c2cc(Cl)cc(Cl)c2N=C2CCCN21 (stereo not drawn) | 4.35%
COc1ccc(NC(=O)CSc2nc3ccccc3c(=O)n2-c2ccc(F)cc2)cc1 | 18.6%
COc1ccc(-c2csc(N(C)C(=O)c3ccccc3Cl)n2)cc1 | 2.66% [at 12.5 µM]
CC1CC(C)CN(C(=O)CSc2nc3ccccc3c(=O)n2-c2ccc(F)cc2)C1 (stereo not drawn) | 2.13%
CCOC(=O)C1(Cc2ccccc2C(F)(F)F)CCN(C2CCN(C(C)C)CC2)CC1 | 0.09% [at 0.2 µM]
CC1CCCC(C)N1CCCNC(=O)c1cc2c(s1)-c1ccccc1OC2 (stereo not drawn) | 0.79% [at 0.78 µM]
Cc1cccc2nc3n(c(=O)c12)CCC3 | 1.49% [at 25 µM]
COc1ccc(-c2csc(N(CCCN(C)C)C(=O)c3ccccc3F)n2)cc1 | 5.17%
CCCCN(C(=O)c1ccccc1Cl)c1nc(-c2ccc(OC)cc2)cs1 | 5.05% [at 25 µM]
O=C(Nc1nc(-c2ccc(Cl)cc2)cs1)c1ccc(I)cc1 | 1.55% [at 25 µM]
CC1CCCN(CCCNC(=O)c2cc3c(s2)-c2ccccc2OC3)C1 (stereo not drawn) | 3.5% [at 25 µM]
O=C(CSc1nc2ccccc2c(=O)n1-c1ccccc1F)Nc1ccc2c(c1)CCC2 | 7.99% [at 12.5 µM]
O=C(CSc1nc2ccccc2c(=O)n1-c1ccc(F)cc1F)Nc1ccc2c(c1)CCC2 | 5.7% [at 25 µM]
COc1ccc(-c2csc(N(CCCN(C)C)C(=O)c3ccccc3C)n2)cc1 | 0.96% [at 0.2 µM]
OC1c2cc(Br)ccc2N=C2CCCN21 (stereo not drawn) | 13.5%
CCCN(C(=O)c1ccccc1Cl)c1nc(-c2ccc(OC)cc2)cs1 | 14.1% [at 50 µM]
COc1ccc(-c2csc(NC(=O)c3ccc(Cl)cc3)n2)cc1 | 0.97% [at 25 µM]
CC(=O)Nc1ccc2nc3n(c(=O)c2c1)CCC3 | 1.57% [at 50 µM]
Cc1ccc2nc(SCC(=O)Nc3ccc4c(c3)CCC4)n(-c3ccccc3)c(=O)c2c1 | 47.5% [at 12.5 µM]
Cc1cccc2c1-c1sc(C(=O)NCCCN3CCC(C)CC3)cc1CO2 | 0.67% [at 0.2 µM]
Nc1ccc2nc3n(c(=O)c2c1)CCC3 | 1.81% [at 12.5 µM]
